Data reported in PubChem BioAssay (Tox21).
Where “and” joins values, the source holds several entries; their conditions need not be identical. Equal entries are not always repeated. Inconclusive results are not listed. Where a call stands in place of a potency, no number is given. Some structures have more than one record in an assay (separate samples or runs), and their calls can disagree. Calls of active or inactive are those of the source. Unless noted, calls follow the shape of the dose curve; as a rule, active = well fitted curve in the direction sought with a large enough effect in the repeat runs; inconclusive = weak or mixed curves; inactive = no such curve, though single readings can be large; an effect the other way counts as inactive or inconclusive.

What was measured:
[1] = qHTS assay to identify aromatase inhibitors - cell viability counter screen (AID 743084);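 also: cells stimulated with testosterone during compound exposure; nearly all actives have a fitted effect of over 55% in size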; also: potency is read from the fitted curve at half-maximal effect
[2] = molecular target: Aryl hydrocarbon receptor (Homo sapiens) (UniProt P35869); test: qHTS assay to identify small molecule that activate the aryl hydrocarbon receptor (AhR) signaling pathway (AID 743085); also: nearly all actives have a fitted effect of over 15% in size; also: potency is read from the fitted curve at half-maximal effect;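 as to activation: HG2L7.5c1 human HepG2 liver cells with stably integrated DRE-driven firefly reporter; series mostly up to about 70 µM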
Sequence of Aryl hydrocarbon receptor (Homo sapiens) (P35869 whole entry, looked up): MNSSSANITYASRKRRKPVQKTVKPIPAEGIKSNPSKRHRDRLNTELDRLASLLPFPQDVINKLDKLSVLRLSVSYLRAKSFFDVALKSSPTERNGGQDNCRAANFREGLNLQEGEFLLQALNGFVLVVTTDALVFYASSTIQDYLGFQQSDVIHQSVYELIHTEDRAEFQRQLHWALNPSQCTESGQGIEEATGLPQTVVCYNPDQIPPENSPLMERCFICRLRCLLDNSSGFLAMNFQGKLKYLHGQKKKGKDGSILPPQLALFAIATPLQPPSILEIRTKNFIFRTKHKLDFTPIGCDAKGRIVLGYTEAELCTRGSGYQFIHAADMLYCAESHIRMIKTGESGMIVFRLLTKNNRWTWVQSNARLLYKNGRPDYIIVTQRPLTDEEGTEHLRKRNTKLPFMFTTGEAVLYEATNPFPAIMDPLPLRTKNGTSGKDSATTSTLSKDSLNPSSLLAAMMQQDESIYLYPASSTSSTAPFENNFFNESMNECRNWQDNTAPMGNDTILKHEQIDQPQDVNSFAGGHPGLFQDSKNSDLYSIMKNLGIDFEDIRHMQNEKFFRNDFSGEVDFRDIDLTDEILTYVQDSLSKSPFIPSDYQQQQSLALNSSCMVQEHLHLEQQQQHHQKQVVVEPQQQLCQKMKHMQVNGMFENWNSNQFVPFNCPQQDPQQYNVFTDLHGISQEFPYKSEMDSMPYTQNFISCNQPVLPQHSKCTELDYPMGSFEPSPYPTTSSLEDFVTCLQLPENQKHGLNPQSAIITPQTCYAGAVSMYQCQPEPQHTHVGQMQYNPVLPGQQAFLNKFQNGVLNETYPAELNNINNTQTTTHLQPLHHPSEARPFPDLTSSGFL
In short: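 Measured in HG2L7.5c1 cells: CellTiter-Fluor signal (30 min incubation, 37C) for viability, then luciferase luminescence (30 min, room temperature). Compound contact time was 24 h at 37C, following a 5 h pre-incubation.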

[3] = qHTS assay to identify small molecule that activate the aryl hydrocarbon receptor (AhR) signaling pathway - cell viability counter screen (AID 743086); also: nearly all actives have a fitted effect of over 45% in size; also: potency is read from the fitted curve at half-maximal effect
In short: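 Cytotoxicity counter screen: CellTiter-Fluor signal (30 min, 37 C) in 4000 HepG2 cells/well carrying the DRE-luciferase reporter, following 24 h compound exposure at 37 C.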

[4] = molecular target: Peroxisome proliferator-activated receptor gamma (Homo sapiens) (UniProt P37231); test: qHTS assay to identify small molecule agonists of the peroxisome proliferator-activated receptor gamma (PPARg) signaling pathway (AID 743094; active = well fitted activation curve with a large enough effect in the signal ratio in the repeat runs, not every such curve was filed as active; the % refers to the signal ratio; also: potency is read from the fitted curve at half-maximal effect)
Sequence of Peroxisome proliferator-activated receptor gamma (Homo sapiens) (P37231 whole entry, looked up): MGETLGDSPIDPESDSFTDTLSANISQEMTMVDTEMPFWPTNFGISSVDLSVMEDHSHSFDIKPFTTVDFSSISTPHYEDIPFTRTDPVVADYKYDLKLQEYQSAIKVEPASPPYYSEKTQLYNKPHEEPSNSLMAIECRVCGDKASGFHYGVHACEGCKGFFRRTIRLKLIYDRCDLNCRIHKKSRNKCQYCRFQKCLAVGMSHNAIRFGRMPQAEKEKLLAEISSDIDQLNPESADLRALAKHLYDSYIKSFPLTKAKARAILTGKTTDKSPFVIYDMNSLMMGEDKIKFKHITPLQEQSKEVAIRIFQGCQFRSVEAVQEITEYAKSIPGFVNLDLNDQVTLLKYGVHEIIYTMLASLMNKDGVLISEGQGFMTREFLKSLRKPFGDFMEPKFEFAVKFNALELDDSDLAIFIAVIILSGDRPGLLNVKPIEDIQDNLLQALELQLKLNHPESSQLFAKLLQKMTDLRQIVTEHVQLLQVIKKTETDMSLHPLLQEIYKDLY
In short: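 Agonism was assessed in a beta-lactamase reporter system, HEK293H cells with a stably integrated UAS-bla construct under PPARg control; the 17 h treatment at 37C preceded a 1 h room-temperature FRET substrate read.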

[5] = molecular target: Peroxisome proliferator-activated receptor gamma (Homo sapiens) (UniProt P37231); test: qHTS assay to identify small molecule antagonists of the peroxisome proliferator-activated receptor gamma (PPARg) signaling pathway (AID 743191; calls by dose curve; also: nearly all actives have a fitted effect of over 30% in size; also: potency is read from the fitted curve at half-maximal effect)
In short: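 Beta-lactamase reporter under UAS control in HEK293H PPARg-bla cells; compound treatment 17 h at 37C. Read-out: fluorescence intensity after 1 h room-temperature incubation with LiveBLAzer B/G FRET substrate.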

[6] = qHTS assay to identify small molecule antagonists of the peroxisome proliferator-activated receptor gamma (PPARg) signaling pathway - cell viability counter screen (AID 743194); also: nearly all actives have a fitted effect of over 55% in size
In short: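 Viability was measured as CellTiter-Glo luminescence in GeneBLAzer PPARg UAS-bla HEK293H cells. These cells had been exposed 17 h at 37 C to compounds together with rosiglitazone at 50 nM final, with the beta-lactamase readout taken in the same wells.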

[7] = qHTS assay for small molecule agonists of the antioxidant response element (ARE) signaling pathway (AID 743202; active = well fitted activation curve with a large enough effect in the signal ratio in the repeat runs, not every such curve was filed as active; the % refers to the signal ratio; also: potency is read from the fitted curve at half-maximal effect)
In short: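 After 16 hours of compound treatment at 37 C, HepG2 cells with a stably integrated ARE-driven beta-lactamase reporter were loaded 2 hours at room temperature with LiveBLAzer B/G FRET substrate and fluorescence intensity measured.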

[8] = qHTS assay for small molecule agonists of the antioxidant response element (ARE) signaling pathway - cell viability counter screen (AID 743203; calls by dose curve; also: nearly all actives have a fitted effect of over 55% in size)
In short: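 ATP content via CellTiter-Glo luminescence served as the viability measure. Cells: ARE-bla HepG2, 2,000 per well. Exposure: 16 hrs, 37C/5% CO2.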

[9] = qHTS assay for small molecule activators of the heat shock response signaling pathway - cell viability counter screen (AID 743209); also: nearly all actives have a fitted effect of over 50% in size
In short: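 Compounds dissolved in DMSO were added to overnight-plated HSE-bla HeLa cells and left 5 h at 37 C. Cell viability was quantified by luminescence using CellTiter-Glo.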

[10] = qHTS assay for small molecule activators of the heat shock response signaling pathway (AID 743210; active = well fitted activation curve with a large enough effect in the signal ratio in the repeat runs, with a control signal flat, not every such curve was filed as active; the % refers to the signal ratio; also: series mostly up to about 63 µM)
In short: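 Compound exposure lasted 5 h at 37 C in HeLa cells carrying a heat-shock-element-driven beta-lactamase reporter. Read-out: fluorescence intensity after 2.5 h room-temperature loading with LiveBLAzer B/G FRET substrate.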

[11] = qHTS assay to identify small molecule agonists of the peroxisome proliferator-activated receptor delta (PPARd) signaling pathway - cell viability counter screen (AID 743211); also: nearly all actives have a fitted effect of over 55% in size
In short: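 Following 5 h plating at 37 C and 5% CO2, PPARd UAS-bla HEK293H cells took up test compounds for 17 h. Viability was quantified by luminescence 30 min after CellTiter-Glo addition at room temperature.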

[12] = qHTS assay to identify small molecule antagonists of the peroxisome proliferator-activated receptor delta (PPARd) signaling pathway - cell viability counter screen (AID 743213); also: nearly all actives have a fitted effect of over 50% in size
In short: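 Luminescence from CellTiter-Glo, added after the bla read and incubated 30 min at room temperature, gives viability of HEK293H PPARd-bla cells exposed to compounds for 17 h at 37 C with 300 nM L165041.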

[13] = qHTS assay to identify small molecule agonists of the farnesoid-X-receptor (FXR) signaling pathway - cell viability counter screen (AID 743218); also: nearly all actives have a fitted effect of over 45% in size
In short: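 Quantitative HTS counter screen measuring ATP-based viability via CellTiter-Glo luminescence in HEK 293T cells carrying a UAS-driven beta-lactamase reporter, after 16 h compound exposure at 37 C.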

[14] = qHTS assay to identify small molecule antagonists of the farnesoid-X-receptor (FXR) signaling pathway - cell viability counter screen (AID 743221; active = well fitted cell-killing curve with a large enough effect in the repeat runs, not every such curve was filed as active; also: nearly all actives have a fitted effect of over 50% in size)
In short: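 Compound effects on cell number were measured as CellTiter-Glo luminescence in HEK 293T cells expressing FXR-UAS-bla, after 16 h at 37 C with 50 uM CDCA (final).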

[15] = molecular target: Vitamin D3 receptor (Homo sapiens) (UniProt P11473); test: qHTS assay to identify small molecule agonists of the vitamin D receptor (VDR) signaling pathway (AID 743222; calls by dose curve)
Sequence of Vitamin D3 receptor (Homo sapiens) (P11473 whole entry, looked up): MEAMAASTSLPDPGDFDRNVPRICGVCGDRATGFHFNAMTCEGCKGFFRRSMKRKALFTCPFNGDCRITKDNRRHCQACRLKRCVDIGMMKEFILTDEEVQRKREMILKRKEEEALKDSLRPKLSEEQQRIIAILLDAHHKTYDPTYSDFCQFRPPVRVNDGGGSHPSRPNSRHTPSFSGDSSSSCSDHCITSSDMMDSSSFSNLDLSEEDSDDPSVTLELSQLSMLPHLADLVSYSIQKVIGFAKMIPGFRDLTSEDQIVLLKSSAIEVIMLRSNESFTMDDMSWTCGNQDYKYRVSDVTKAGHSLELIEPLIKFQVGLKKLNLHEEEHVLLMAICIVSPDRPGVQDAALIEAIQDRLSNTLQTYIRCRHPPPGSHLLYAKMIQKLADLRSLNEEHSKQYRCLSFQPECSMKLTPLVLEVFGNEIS
In short: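 Tox21 cell reporter format: VDR-bla line, 16 h compound exposure in 5% CO2 at 37C, then fluorescence intensity after 2 h with LiveBLAzer B/G FRET substrate.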

[16] = molecular target: Vitamin D3 receptor (Homo sapiens) (UniProt P11473); test: qHTS assay to identify small molecule antagonists of the vitamin D receptor (VDR) signaling pathway (AID 743223; active = well fitted inhibition curve with a large enough effect in the signal ratio in the repeat runs, not every such curve was filed as active; the % refers to the signal ratio)
In short: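 Beta-lactamase activity in VDR-bla cells is measured by FRET substrate fluorescence (2 h, room temperature) after cells spend 16 h at 37C with test compound and 3 nM final 1alpha,25-dihydroxyvitamin D3.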

[17] = molecular target: Peroxisome proliferator-activated receptor delta (Homo sapiens) (UniProt Q03181); test: qHTS assay to identify small molecule agonists of the peroxisome proliferator-activated receptor delta (PPARd) signaling pathway (AID 743212; calls by dose curve)
Sequence of Peroxisome proliferator-activated receptor delta (Homo sapiens) (Q03181 whole entry, looked up): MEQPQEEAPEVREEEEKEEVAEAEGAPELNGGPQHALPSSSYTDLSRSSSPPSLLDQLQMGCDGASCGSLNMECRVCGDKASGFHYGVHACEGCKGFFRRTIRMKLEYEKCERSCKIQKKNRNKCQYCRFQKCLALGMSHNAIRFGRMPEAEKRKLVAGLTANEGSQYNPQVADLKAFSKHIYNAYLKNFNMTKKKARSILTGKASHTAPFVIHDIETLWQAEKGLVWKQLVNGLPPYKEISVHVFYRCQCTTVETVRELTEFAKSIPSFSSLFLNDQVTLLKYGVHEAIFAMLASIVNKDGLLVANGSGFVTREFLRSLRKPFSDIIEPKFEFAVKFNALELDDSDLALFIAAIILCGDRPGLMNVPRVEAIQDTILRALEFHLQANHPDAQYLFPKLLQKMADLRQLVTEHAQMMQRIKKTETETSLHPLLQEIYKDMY
In short: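 Beta-lactamase reporter readout: a ratiometric FRET signal from the LiveBLAzer substrate after 2 h at room temperature. Compound exposure at 37 °C in PPARδ-bla HEK293H cells driven by an upstream activator sequence.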

[18] = molecular target: Peroxisome proliferator-activated receptor delta (Homo sapiens) (UniProt Q03181); test: qHTS assay to identify small molecule antagonists of the peroxisome proliferator-activated receptor delta (PPARd) signaling pathway (AID 743215; active = well fitted inhibition curve with a large enough effect in the signal ratio in the repeat runs, not every such curve was filed as active; the % refers to the signal ratio;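 also: cells stimulated with agonist L165041 at 300 nM final during compound exposure; series mostly up to about 62 µM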)
In short: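 Here, a reporter line (HEK293H, beta-lactamase under a UAS) measures PPARd signaling. Compounds are tested against agonist L165041 at 300 nM final concentration over 17 h at 37 C, with fluorescence read after substrate.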

[19] = molecular target: Bile acid receptor (Homo sapiens) (UniProt Q96RI1); test: qHTS assay to identify small molecule antagonists of the farnesoid-X-receptor (FXR) signaling pathway (AID 743217; active = well fitted inhibition curve with a large enough effect in the signal ratio in the repeat runs, not every such curve was filed as active; the % refers to the signal ratio)
Sequence of Bile acid receptor (Homo sapiens) (Q96RI1 whole entry, looked up): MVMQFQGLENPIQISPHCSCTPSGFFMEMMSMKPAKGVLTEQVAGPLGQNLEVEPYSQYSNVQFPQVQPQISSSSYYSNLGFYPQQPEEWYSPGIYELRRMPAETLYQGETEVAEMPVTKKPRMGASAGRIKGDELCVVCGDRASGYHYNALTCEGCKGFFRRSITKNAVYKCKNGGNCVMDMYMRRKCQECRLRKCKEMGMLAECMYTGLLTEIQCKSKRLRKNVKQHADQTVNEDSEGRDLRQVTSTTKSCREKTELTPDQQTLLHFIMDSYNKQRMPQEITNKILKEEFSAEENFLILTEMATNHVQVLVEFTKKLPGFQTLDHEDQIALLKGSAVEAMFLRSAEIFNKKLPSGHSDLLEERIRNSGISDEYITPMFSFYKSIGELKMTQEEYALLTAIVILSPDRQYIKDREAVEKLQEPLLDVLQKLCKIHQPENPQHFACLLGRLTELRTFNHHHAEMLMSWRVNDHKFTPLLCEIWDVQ
In short: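 Test compounds are pin-transferred onto FXR-bla HEK 293T cells, then chenodeoxycholic acid is added at 50 uM final. After 16 h at 37 °C, LiveBLAzer B/G substrate is applied for 2 h at room temperature and fluorescence read.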

[20] = molecular target: Bile acid receptor (Homo sapiens) (UniProt Q96RI1); test: qHTS assay to identify small molecule agonists of the farnesoid-X-receptor (FXR) signaling pathway (AID 743220; active = well fitted activation curve with a large enough effect in the signal ratio in the repeat runs, not every such curve was filed as active; the % refers to the signal ratio)
In short: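 FXR-UAS-bla HEK 293T cells carrying a UAS-driven beta-lactamase reporter were plated for 5 h at 37C/5% CO2, then exposed to DMSO-dissolved Tox21 10K compounds for 16 h at 37C. A LiveBLAzer B/G FRET substrate was loaded for 2 h at room temperature before fluorescence reading.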

Structure (SMILES) | Potency [1] | Potency [2] | Potency [3] | Potency [4] | Potency [5] | Potency [6] | Potency [7] | Potency [8] | outcome [9] | outcome [10] | Potency [11] | Potency [12] | Potency [13] | outcome [14] | outcome [15] | Potency [16] | outcome [17] | outcome [18] | Potency [19] | outcome [20]
C=C(C)C(N)=O | inactive | inactive | inactive | inactive | inactive | inactive | inactive | inactive | inactive | inactive | inactive | inactive | inactive | inactive | inactive | inactive | – | – | – | –
Cc1cccc(C)c1O | inactive | inactive | inactive | inactive | inactive | inactive | inactive | inactive | inactive | inactive | inactive | inactive | inactive | inactive | inactive | inactive | inactive | inactive | – | –
COC1=CC(=O)C[C@@H](C)[C@]12Oc1c(Cl)c(OC)cc(OC)c1C2=O | inactive | inactive | inactive | inactive and 48.5 µM (active) | 19.5 µM (active) | inactive | – | inactive | inactive | inactive | inactive | inactive | inactive | inactive | inactive | – | inactive | – | inactive | inactive
COC(=O)c1ccc(O)cc1 | inactive | inactive | inactive | inactive | inactive | inactive | inactive | inactive | inactive | inactive | inactive | inactive | inactive | inactive | inactive | inactive | inactive | inactive | – | –
CCOCCO | inactive | inactive | inactive | inactive | inactive | inactive | inactive | inactive | inactive | inactive | inactive | inactive | inactive | inactive | inactive | inactive | – | – | inactive | inactive
Nc1cccc(N)c1 | inactive | 54.4 µM (active) | inactive | inactive | inactive | inactive | inactive | inactive | inactive | inactive | inactive | inactive | inactive | inactive | inactive | inactive | – | – | inactive | inactive
CN(C)Cc1cc(CN(C)C)c(O)c(CN(C)C)c1 | inactive | inactive | inactive | inactive | inactive | inactive | inactive | inactive | inactive | inactive | inactive | inactive | inactive | inactive | – | – | – | – | inactive | inactive
CC(=O)Oc1ccccc1C(=O)O | inactive | inactive | inactive | inactive | inactive | inactive | inactive | inactive | inactive | – | inactive | inactive | inactive | inactive | inactive | inactive | – | – | – | –
OCCCc1ccccc1 | inactive | inactive | inactive | inactive | inactive | inactive | inactive | inactive | inactive | inactive | inactive | inactive | inactive | inactive | inactive | inactive | inactive | inactive | – | –
C=C(C)OC(C)=O | inactive | inactive | inactive | inactive | inactive | inactive | inactive | inactive | inactive | inactive | inactive | inactive | inactive | inactive | inactive | inactive | – | – | – | –
CN/C(=C\[N+](=O)[O-])NCCSCc1ccc(CN(C)C)o1 | inactive | inactive | inactive | inactive | inactive | inactive | inactive | inactive | inactive | – | inactive | inactive | inactive | inactive | inactive | inactive | inactive | inactive | – | –
O=[N+]([O-])c1ccc(O)cc1 | 63.5 µM (active) | inactive | 54.5 µM (active) and inactive | inactive | inactive | inactive | inactive | inactive | inactive | inactive | inactive | inactive | inactive | inactive | inactive | inactive | inactive | inactive | – | –
Cc1cnc(NC(=O)C2=C(O)c3ccccc3S(=O)(=O)N2C)s1 | inactive | inactive and 61.1 µM (active) | inactive | inactive | inactive | inactive | – | inactive | inactive | inactive | inactive | inactive | inactive | inactive | – | – | inactive | inactive | inactive | inactive
C#C[C@]1(O)CC[C@H]2[C@@H]3CCC4=CC(=O)CC[C@@H]4[C@H]3CC[C@@]21CC | inactive | inactive | inactive | inactive | inactive | inactive | 48.6 µM (active) | inactive | inactive | – | inactive | inactive | inactive | inactive | inactive | inactive | inactive | inactive | – | –
CN(C)C=O | inactive | inactive | inactive | inactive | inactive | inactive | inactive | inactive | inactive | inactive | inactive | inactive | inactive | inactive | – | – | – | – | inactive | inactive
CCCCOCCOCCSC#N | inactive | inactive | inactive | inactive | – | inactive | inactive | inactive | inactive | – | inactive | inactive | inactive | inactive | inactive | inactive | inactive | inactive | – | –
CC(=O)/C=C/C1=C(C)CCCC1(C)C | inactive | inactive | inactive | inactive | – | inactive | inactive | inactive | inactive | inactive | inactive | inactive | inactive | inactive | inactive | inactive | – | – | inactive | inactive
